# According to PubChem BioAssay (NCATS):
# Where “and” joins values, the source holds several entries; their conditions need not be identical. Identical values can stand only once. Records with an inconclusive call do not appear. A number with no mark means an inactive call. Calls of active or inactive are those of the source. The call rests on the fitted dose curve; in most records, active means well fitted inhibition curve with a large enough effect; inconclusive means small, poorly fitted or top-dose-only effect; inactive means flat fitted curve, though single readings scatter. *1 amine or outer side, *2 acyl side, *3 side chain or, on linkers, in order; H or OH if unused. Where a SMILES comes first, the peptide text is derived from it. Bridges are numbered along the chain shown (N, C = ends). X6 = O=C(CCC[*:2])[*:1]
# Assays:
# [1] = test system: CRL-7250; assay: Cytotoxic Profiling of Annotated Libraries Using Quantitative High-Throughput Screening (AID 1296008); conditions: Five cell lines viability, CellTiter-Glo ATP luminescence, 48-72 h; max response: stronger effect = lower value; on max response: on the % scale 0 is the no-effect control and ±100 the full control effect
# How it was run: (§1)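 Cytotoxicity was measured as CellTiter-Glo ATP luminescence, read after 10 min at room temperature. Compound treatment of the cells lasted 48 or 72 hr at 37 degrees Celsius in a qHTS format.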
# [2] = test system: HEK293; assay: as above; conditions: Five cell lines viability, CellTiter-Glo ATP luminescence, 48-72 h; max response: stronger effect = lower value
# How it was run: as §1
# [3] = test system: HaCat; assay: as above; conditions: Five cell lines viability, CellTiter-Glo ATP luminescence, 48-72 h; max response: stronger effect = lower value
# How it was run: as §1
# [4] = test system: KB-3-1; assay: as above; conditions: Five cell lines viability, CellTiter-Glo ATP luminescence, 48-72 h; max response: stronger effect = lower value
# How it was run: as §1
# [5] = test system: NIH3T3; assay: as above; conditions: Five cell lines viability, CellTiter-Glo ATP luminescence, 48-72 h; max response: stronger effect = lower value
# How it was run: as §1
# [6] = test system: HEK293T; assay: qHTS assay to identify novel small-molecules to repurpose for Merkel cell carcinoma treatment (AID 1296009); conditions: MCC and control cell lines, CellTiter-Glo viability, 72 h; series mostly up to 44.8 µM
# How it was run: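 Cell viability measured by CellTiter-Glo following 72 hr compound treatment at 37 degree celsius, with NPC and MIPE libraries tested in 8- and 11-point concentration series.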
# Further: nearly all actives have a fitted effect of over 60% in size.
# Potency means the concentration at half of the fitted maximal effect.
smiles,measurement,setting,value
COC1CC(=O)C23C(=O)NC(CC(C)C)C2C(C)C(C)=CC3/C=C(\C)CCC1O (stereo not given),outcome,[1],inactive
same,outcome,[2],inactive
same,max response,[3],-17.4%
same,max response,[4],0.905%
same,max response,[5],-0.706%
same,Potency,[6],inactive
C=C1CCC2[C@@](C)(C=O)CCC[C@]2(C)[C@H]1CC/C(C)=C/CO (stereo not given in full),outcome,[1],inactive
same,outcome,[2],inactive
same,max response,[3],3.6%
same,max response,[4],7.89%
same,max response,[5],1.05%
same,Potency,[6],inactive
COC(=O)CC1(O)C(=O)Nc2ccccc21 (stereo not given),max response,[1],3.09%
same,outcome,[2],inactive
same,max response,[3],-5.67%
same,outcome,[4],inactive
same,max response,[5],2.12%
same,Potency,[6],inactive
CC(=O)OC[C@]1(O)[C@H]2[C@H](OC(=O)CC(C)C)OC=C(CO[C@@H]3O[C@H](CO)[C@@H](O)[C@H](O)[C@H]3O)[C@H]2C[C@@H]1O,outcome,[1],inactive
same,outcome,[2],inactive
same,max response,[3],-3.61%
same,outcome,[4],inactive
same,outcome,[5],inactive
same,Potency,[6],inactive
COC(=O)C1=CO[C@@H](O[C@@H]2O[C@H](CO)[C@@H](O)[C@H](O)[C@H]2O)[C@@H]2[C@@](C)(O)[C@@H](O)C[C@]12O,max response,[1],-11.5%
same,outcome,[2],inactive
same,max response,[3],3.45%
same,max response,[4],1.93%
same,max response,[5],-0.0114%
same,Potency,[6],inactive
COC12CC3C(C(C)C1=CC(=O)O2)C(O)C(OC(C)=O)C1C(C)(C)C(OC(C)=O)CCC31C (stereo not given),max response,[1],0.349%
same,outcome,[2],inactive
same,max response,[3],-18.1%
same,outcome,[4],inactive
same,outcome,[5],inactive
same,Potency,[6],inactive
CC12CCC3c4ccc(O)cc4CCC3C1CCC2OC1OC(C(=O)O)C(O)C(O)C1O (stereo not given),outcome,[1],inactive
same,outcome,[2],inactive
same,max response,[3],2.12%
same,outcome,[4],inactive
same,max response,[5],1.3%
same,Potency,[6],inactive
CCc1nc(C(N)=O)c(Nc2ccc(N3CCC(N4CCN(C)CC4)CC3)c(OC)c2)nc1NC1CCOCC1,Potency,[1],5.24 µM (active)
same,Potency,[2],1.61 µM (active) and 1.32 µM (active)
same,Potency,[3],2.55 µM (active)
same,Potency,[5],1.01 µM (active) and 831 nM (active)
CCNC(=O)[C@@H]1CCCN1C(=O)[C@H](CCCN=C(N)N)NC(=O)[C@H](CC(C)C)NC(=O)[C@@H](C)NC(=O)[C@H](Cc1ccc(O)cc1)NC(=O)[C@H](CO)NC(=O)[C@H](Cc1c[nH]c2ccccc12)NC(=O)[C@H](Cc1cnc[nH]1)NC(=O)[C@@H]1CCC(=O)N1,outcome,[1],inactive
same,outcome,[2],inactive
same,max response,[3],-3.68%
same,max response,[4],8.19%
same,max response,[5],-1.38%
same,Potency,[6],inactive
CC[C@H](C)[C@@H]1NC(=O)[C@H](Cc2ccc(OC)cc2)NC(=O)CCCSC[C@@H](C(=O)N2CCC[C@H]2C(=O)N[C@@H](CC(C)C)C(=O)NCC(N)=O)NC(=O)[C@H](CC(N)=O)NC(=O)[C@H](CCC(N)=O)NC1=O (Y(Me)IQNCPLG-NH2; linker N-5 via X6),max response,[1],-0.379%
same,outcome,[2],inactive
same,max response,[3],-67.2%
same,outcome,[4],inactive
same,outcome,[5],inactive
same,Potency,[6],inactive
C[C@@H]1C[C@H]2[C@@H]3CCC4=CC(=O)C=C[C@]4(C)[C@@]3(F)[C@@H](O)C[C@]2(C)[C@@]1(O)C(=O)COP(=O)(O)O,max response,[1],-4.68%
same,max response,[2],4.74%
same,max response,[4],13.8%
same,outcome,[4],inactive
N#Cc1ccc2[nH]c(O)c(-c3ccc(CN4CCOCC4)cn3)c2c1,max response,[2],-0.745%
same,outcome,[2],inactive
same,max response,[3],-0.0847%
same,max response,[5],-16.6%
same,outcome,[5],inactive
same,Potency,[6],inactive
C/C(=C\CCC(C(=O)O)C1CCC2(C)C3=C(CCC12C)C1(C)CCC(=O)C(C)(C)C1CC3)C(=O)O (stereo not given),max response,[1],-10.7%
same,outcome,[2],inactive
same,max response,[3],0.998%
same,outcome,[4],inactive
same,outcome,[5],inactive
same,Potency,[6],inactive
CON(C)C(=O)N1N=C(c2cc(F)ccc2F)S[C@@]1(CCCN)c1ccccc1,max response,[1],-53.9% and -40.4%
same,Potency,[2],4.6 nM (active)
same,Potency,[4],8.2 nM (active)
same,max response,[5],-29.1%
CC(=O)c1c(C)cc(O[C@@H]2O[C@H](CO)[C@@H](O)[C@H](O)[C@H]2O)cc1O,outcome,[1],inactive
same,outcome,[2],inactive
same,max response,[3],3.2%
same,max response,[4],-6.9%
same,max response,[5],0.376%
same,Potency,[6],inactive
COc1c(C)c(OCC=C(C)C)cc2c1C(=O)NC2=O,max response,[1],-3.35%
same,outcome,[2],inactive
same,max response,[3],-14.7%
same,outcome,[4],inactive
same,max response,[5],-1.16%
same,Potency,[6],inactive
CC1(C)CC[C@]2(C(=O)O)CC[C@]3(C)C(=CCC4[C@@]5(C)CC[C@H](O[C@@H]6O[C@H](C(=O)O)[C@@H](O)[C@H](O)[C@H]6O)C(C)(CO)C5CC[C@]43C)C2C1 (stereo not given in full),max response,[1],4.13%
same,outcome,[2],inactive
same,max response,[3],-0.619%
same,outcome,[4],inactive
same,max response,[5],-4.92%
same,Potency,[6],inactive
OC[C@H]1O[C@@H](n2cnc3c2NC=NC[C@H]3O)C[C@@H]1O,max response,[1],4.05%
same,outcome,[2],inactive
same,max response,[4],-3.14% and 0.256%
same,max response,[5],-9.01%
same,Potency,[6],inactive
COc1ccc(C[C@H](N)C(=O)N[C@H]2[C@@H](O)[C@H](n3cnc4c(N(C)C)ncnc43)O[C@@H]2CO)cc1,Potency,[1],0.92 µM (active)
same,Potency,[3],1.3 µM (active)
same,Potency,[4],5.17 µM (active) and 517 nM (active)
same,Potency,[5],2.31 µM (active)
same,Potency,[6],1.16 µM (active)
Cn1c(=O)cc(N2CCCC(N)C2)n(Cc2ccccc2C#N)c1=O (stereo not given),max response,[1],-7.54%
same,outcome,[2],inactive
same,max response,[3],0.732%
same,max response,[4],8.99%
same,outcome,[5],inactive
same,Potency,[6],inactive
COC(=O)c1cc(CN2CCN(C(=N)N)CC2)cc(C(=O)N2CCN(C(=O)c3ccc(C(=N)N)cc3)CC2)c1,outcome,[1],inactive
same,outcome,[2],inactive
same,max response,[3],1.52%
same,max response,[4],2.44%
same,outcome,[5],inactive
same,Potency,[6],inactive
COc1cc(C2Oc3c(O)cc(CCCO)cc3C2CO)ccc1O[C@H]1O[C@H](C)[C@@H](O)[C@H](O)[C@@H]1O (stereo not given in full),max response,[1],0.29%
same,outcome,[2],inactive
same,max response,[3],3.18%
same,outcome,[4],inactive
same,max response,[5],-0.439%
same,Potency,[6],inactive
O=C(CCO[C@@H]1O[C@H](CO)[C@@H](O)[C@H](O)[C@H]1O)c1ccc(O)cc1,max response,[1],3.35%
same,outcome,[2],inactive
same,max response,[3],-12%
same,outcome,[4],inactive
same,max response,[5],-1.69%
same,Potency,[6],inactive
